Screening data deposited in PubChem by National Center for Advancing Translational Sciences (NCATS).
KDM5B inhibitor – blocks human KDM5B histone demethylase activity. Q9UGL1. KDM5B demethylase, FDH-coupled NADH fluorescence (FDH is formaldehyde dehydrogenase). Potency, µM (top dose mostly 57.7 µM), usual class: inhibitors. 220,000 compounds, 2.6% hits. AID 1347165; also: potency is read from the fitted curve at half-maximal effect; 0% is about no effect; nearly all actives have a fitted effect of over 70% in size
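Inhibition is measured as reduced NADH fluorescence generation from FDH coupling to formaldehyde release. Truncated KDM5BΔAP at 200 nM final acts on H3K4me3 peptide (12.5 µM in substrate mix) in pH 7.5 HEPES buffer with Tween-20, 30 min, room temperature.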
HEK293 viab – counter-screen for SNCA expression inhibitors: cell viability; HEK-293-SNCA-luc viability, GF-AFC fluorescence, 24 h; Potency, µM (doses to about 57.1 µM), for the others: at the highest dose activity change, negative = cytotoxicity, usual class: cytotoxic; 150,000 compounds, 0.12% hits;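 also: potency is read from the fitted curve at half-maximal effect; 0% = DMSO-treated cells and -100% = medium-only wells without cells; nearly all actives have a fitted effect of over 30% in size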
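HEK-293-SNCA-luc cells (1500/well) plated 24 h, then exposed 24 h to a dilution series; GF-AFC added 30 min at 37C, fluorescence 405/540 nm; normalised to medium-only and DMSO wells, Hill fit.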
SNCA expr inhib – reduces expression of the alpha-synuclein gene; HEK-293 SNCA-luciferase knock-in, luminescence, 24 h; Potency, µM (highest dose often 57.2 µM), inactives show at the highest dose activity change, negative = inhibition, hits mostly inhibitors; 140,000 compounds, 0.17% hits; AID 1671194;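 also: potency is read from the fitted curve at half-maximal effect; plate controls were DMSO cells for no effect and cell-free wells for full effect; nearly all actives have a fitted effect of over 45% in size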
IP6K1 inhibitor – blocks human inositol hexakisphosphate kinase 1. Q92551. activity change, % (series mostly up to about 58 µM). AID 1645851. 140,000 compounds, 0.81% hits. IP6K1 kinase, ADP-Glo luminescence, 2 h; hits give low values; in the data active = activity change below about -25%; also: % is scaled to controls: 0 for no effect and ±100 for the full control effect
Target sequence (Q92551 whole entry, looked up): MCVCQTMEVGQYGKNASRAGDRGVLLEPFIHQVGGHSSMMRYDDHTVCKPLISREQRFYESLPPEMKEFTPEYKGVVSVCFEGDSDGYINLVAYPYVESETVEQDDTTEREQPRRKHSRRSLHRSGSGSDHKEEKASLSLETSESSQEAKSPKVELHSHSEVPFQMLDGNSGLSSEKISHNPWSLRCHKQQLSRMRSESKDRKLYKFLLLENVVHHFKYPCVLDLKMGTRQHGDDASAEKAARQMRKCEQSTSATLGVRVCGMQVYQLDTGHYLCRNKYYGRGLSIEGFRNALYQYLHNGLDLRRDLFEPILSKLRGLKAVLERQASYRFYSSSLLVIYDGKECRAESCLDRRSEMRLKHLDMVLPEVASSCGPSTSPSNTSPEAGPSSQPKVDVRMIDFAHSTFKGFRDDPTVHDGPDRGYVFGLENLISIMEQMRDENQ
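ADP-Glo luminescence measures ADP made by human IP6K1 during a 2 h RT reaction with ATP/IP6 (mix at 1.3 mM/130 uM); top library doses 57.5 and 19.1 uM final.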
* marks the source's active call; other numbers are inactive results; i = inactive; u = inconclusive; x = no result shown; ! = a repeat was not active; [ ] = remark or other dose. This is a sample that favours compounds with a hit; in the whole collection about 2.8% have one here. Unless noted, calls follow the shape of the dose curve; as a rule, active = well fitted curve in the direction sought with a large enough effect; inconclusive = small, poorly fitted or top-dose-only effect, or another doubt; inactive = no such curve, though single readings can be large; an effect the other way counts as inactive or inconclusive.

SMILES	KDM5B inhibitor	HEK293 viab	SNCA expr inhib	IP6K1 inhibitor
Cc1cn2nc(C(=O)NCc3ccccc3C)cc2c(N(C)Cc2ccccc2)n1	14.1µM*	2.0%	u	15.3
Cc1ccccc1NC(=O)Cc1c[nH]c2ncc(-c3cnn(C)c3)cc12	u	4.4%[87.6 µM]	57.7%[87.6 µM]	2.5
O=C(NC1CCCN(Cc2ccccc2F)C1)c1cccc(N2CCCC2=O)c1 (configuration not stated)	i	x	x	x
CN1Cc2cccn2CC1CNC(=O)c1cnn(C)c1 (configuration not stated)	22.4µM*	-2.2%	-12.0%	15.0
COC(=O)CNC(=O)c1nc(C(C)(C)C)c2ccccn12	126µM*	14.0%[87.6 µM]	36.6%[87.6 µM]	-7.8
CCCCN1CCN(C(=O)c2cc(NC(=O)C3CCC3)cc3nc(C)ccc23)CC1	31.6µM*	6.4%	5.6%	7.7
COCC1CN(C(=O)c2nccn2C)CC12CCNCC2 (configuration not stated)	25.1µM*	1.1%	6.0%	26.0
C#CCNC(=O)c1nc(-c2cccc(C(F)(F)F)c2)c2cnccn12	31.6µM*	-0.8%	35.1%	0.0
O=C(NCC(F)(F)F)c1ccc2c(c1)C1(CCN(CC3CC3)C1)CN2Cc1ccccc1 (configuration not stated)	20µM*	-0.5%	-13.0%	19.4
O=C(c1cc[nH]c(=O)c1)N1C[C@@H](COCC2CC2)[C@H](c2ccccn2)C1	28.2µM*	4.8%	-5.4%	6.0
O=C1NCC(c2ccc(Cl)cc2)Cc2[nH]c(-c3ccc(O)cc3)nc21 (configuration not stated)	25.1µM*	u	-10.6%	1.0
Cc1ccc(CCNC(=O)c2cc(-c3ccncc3)nc3ccccc23)cc1	i	x	x	x
CC(C)Cc1nc2nccc(-c3ccsc3)n2n1	28.2µM*	-1.2%	15.5%	-3.9
CN1C(=O)C(c2ccccc2)CC12CCN(C(=O)CN1CCCC1)CC2 (configuration not stated)	25.1µM*	15.3%	-24.7%	2.0
O=C(Nc1ccnn1C1CCN(Cc2ccc(F)cc2)CC1)C1CC1	i	x	x	x
COc1ccc(C(=O)NCCn2ccn3nc(-c4ccc(C)cc4C)cc3c2=O)c(C)c1	u	u	8.0%	-9.2
COc1ccc(CNC(=O)CCc2cn(Cc3cc(C)ccc3C)c3ccccc23)cc1OC	i	5.5%	u	32.4
Cc1cc2cc(-c3c(C)noc3C)nc(-c3ccc(CO)cc3)c2o1	u	4.0%[87.6 µM]	63.0%[87.6 µM]	-18.0
O=C(NC1CC1)c1cc(C2CC2)nc2onc(C3CCCNC3)c12 (configuration not stated)	u	-1.2%	16.9%	-1.6
Cc1cc(CNC(=O)c2cc(-c3cccnc3)cc3c2OCCN3C)no1	u	-12.3%[87.6 µM]	-7.5%[87.6 µM]	-24.2
c1ccc(CNc2ncc(-c3ccc(N4CCOCC4)cc3)c3c2OCC3)cc1	39.8µM*	-21.4%[87.6 µM]	15.4%[87.6 µM]	6.5
O=c1c2nc(-c3ccc(Cl)cc3)ccc2ncn1Cc1ccccn1	35.5µM*	-22.1%[87.6 µM]	5.5%[87.6 µM]	5.9
COCCn1c(=O)c(C(=O)NCc2cccs2)nc2cccnc21	x	-6.3%[87.6 µM]	-8.6%[87.6 µM]	11.7
c1ccc(CN2CCNc3cc(-c4cccnc4)ncc3C2)cc1	31.6µM*	-9.4%[87.6 µM]	32.5%[87.6 µM]	-20.4
COCCc1nncn1C1CCN(S(=O)(=O)c2ccc(F)cc2F)CC1	i	7.0%	1.2%	-4.0
SMILES	KDM5B inhibitor	HEK293 viab	SNCA expr inhib	IP6K1 inhibitor
C=C1C(=O)O[C@@H]2C/C(C)=C\C(=O)/C=C(\C)[C@@H](OC(=O)/C(C)=C\C)[C@H](O)[C@@H]12	x	14.7µM*	x	7.2
CCNC(=O)NCCc1ncc(C)n1CC1CC1	i	6.0%	3.6%	-1.5
Cc1ccc2c(c1)cc1c(=O)n(Cc3ccc(Cl)cc3)nc(C)n12	u	12.6%	8.6%	-6.8
Cn1cnnc1-c1ccc(NS(=O)(=O)c2ccc(C(C)(C)C)cc2)cc1	i	x	x	x
COc1cccc(-c2cc3c(=O)n(CCNC(=O)c4cccc5[nH]ccc45)ccn3n2)c1	25.1µM*	-25.8%	93.1%	-10.3
Cc1ccc(-c2cc(C(=O)NC3CCC(C)CC3)c3ccccc3n2)cc1C (configuration not stated)	i	x	x	x
COC(=O)c1ccnc(-c2cc(C(=O)Nc3ccc(C4(N)CC4)cc3)ccn2)c1	x	-17.0%	x	-12.5
CCCC(=O)N1Cc2ccccc2CC2(CCCCN2CC)C1 (configuration not stated)	56.2µM*	-7.3%	1.6%	-18.3
CN(C)C[C@@H]1CN(c2ncccn2)C[C@H]1NC(=O)NCc1ccco1	u	11.6%	-5.3%	-1.1
CC(=O)N1CCCN(c2ncnc3c2CN(C2CCCNC2)C(=O)CN3C)CC1 (configuration not stated)	50.1µM*	4.7%	9.1%	-11.6
CC(C)CCN1CCn2c(nn(-c3cccc(Cl)c3)c2=O)C1	u	3.1%	132.7%	2.2
CC(C)NC(=O)N1CCCN(S(=O)(=O)c2ccccc2)CCC(=O)NCC1	i	5.6%	24.6%	6.7
COCCN1Cc2nc(-c3ccc(OC)c(F)c3)ccc2OCC1=O	39.8µM*	1.1%[87.6 µM]	18.3%[87.6 µM]	-2.8
CCn1c(C2CCCN(Cc3c(C(=O)O)[nH]c4ccc(C)cc34)C2)n[nH]c1=O (configuration not stated)	28.2µM*	8.4%	9.4%	16.3
CCc1nnsc1C(=O)NCC1(c2cccc(F)c2)CCOCC1	i	x	x	x
COc1ccccc1-c1nc2cnccn2c1NCCC(=O)Nc1cc(F)ccc1F	28.2µM*	u	-0.8%	30.4
COc1cc(-c2cc(OC)c3c(C)oc(C)c3c(=O)c2)ccc1OC(=O)c1ccc(C)cc1	u	6.2%	13.8%	-21.1
Cc1ccc(CNC(=O)N2CCc3c(nc4cc(-c5ccccc5Cl)[nH]n4c3=O)C2)cc1	u	6.2%	u	22.6
COc1ccc(-c2cc(-c3ccc4c(c3)CNC4=O)cn3cncc23)cc1	22.4µM*	-6.2%[87.6 µM]	13.7%[87.6 µM]	-16.6
Cc1ccc(CNC(=O)NCC2Cn3cccc3CN2C)cc1 (configuration not stated)	u	3.3%	-17.9%	-11.5
COc1cccc(-c2nn(-c3ccccc3)c(OC(C)=O)c2-c2ccc(NC(=O)C3CCCC3)cc2)c1	12.6µM*	1.7%	-4.0%	4.3
COc1ccc(CNC(=O)c2nc3nc(-c4ccccc4)c(Cl)cc3n2C)cc1OC	35.5µM*	-20.8%[87.6 µM]	u	5.6
COc1ccc(S(=O)(=O)Oc2ccc3c(c2)O/C(=C\c2ccccc2OC)C3=O)cc1	i	x	x	x
O=C(c1cccnc1)N1CCC2(CCCN(Cc3cccc(F)c3F)C2=O)C1 (configuration not stated)	i	-4.8%	11.2%	17.5
O=C1CC2(CCN(c3cncc(C(=O)N4CCCCC4)n3)C2)C(=O)N1 (configuration not stated)	28.2µM*	-8.7%	-0.2%	15.8
CN(C)C(=O)c1[nH]cnc1C(=O)NCC(C)(C)C	i	x	x	x
CN(C)CC1(O)CCC2(CCN(C(=O)C3(c4ccccc4)CC3)CC2)CC1	i	7.8%	-25.1%	10.8
